Experimental data taken from PubChem BioAssay (Tox21).
“And” between values parts separate entries of the source, which are not always exact repeats. Identical values can stand only once. Inconclusive results are not listed. Entries that show only a call come without a potency. The source holds several records for some structures; these can differ, active in one and inactive in another. The source made the active and inactive calls. Unless noted, the call rests on the fitted dose curve.

Test system: not listed separately
Assay: qHTS assay to identify small molecule agonists of the sonic hedgehog signaling (Shh) pathway (AID 1259368);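 further: NIH/3T3-derived 3T3Gli1-Luc cells carrying a stable Gli1-driven firefly luciferase reporter; nearly all actives have a fitted effect of over 15% in size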
Conditions: NIH/3T3 Gli1-Luc reporter, luciferase, 24 h; series mostly up to 92.4 µM
Procedure, shortened: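 Luminescent signal was taken as a measure of Gli1-controlled luciferase expression in stably transfected NIH/3T3-derived cells that had been treated for 24 hr with compounds delivered in DMSO.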

| SMILES | Potency | activity change |
| --- | --- | --- |
| C=C(CC)C(=O)c1ccc(OCC(=O)O)c(Cl)c1Cl | inactive | – |
| CC(C)Cn1cnc2c(N)nc3ccccc3c21 | – | 3.39% [at 18.9 µM, stronger effect = higher value] (inactive) |
| C[C@H]1NCc2cc(-c3ccc4c(=O)c(C(=O)O)cn(C5CC5)c4c3OC(F)F)ccc21 | – | -0.818% [at 18.9 µM, stronger effect = higher value] (inactive) |
| CC(C)=CCC1=C(O)c2ccccc2C(=O)C1=O | inactive | – |
| CC(C)=CCNc1ncnc2c1ncn2[C@@H]1O[C@H](CO)[C@@H](O)[C@H]1O | inactive | – |
| CCOC(=O)NNc1ccc(N(CC)CC(C)O)nn1 (centres undefined) | inactive | – |
| O=C(O)[C@H](O)[C@@H](O)[C@H](O[C@@H]1O[C@H](CO)[C@H](O)[C@H](O)[C@H]1O)[C@H](O)CO | inactive | – |
| CCCCCCCCCCCCOCCOCCOCCOCCOCCOCCOCCOCCOCCO | inactive | – |
| CC(CCc1ccccc1)NCC(O)c1ccc(O)c(C(N)=O)c1 (centres undefined) | inactive | – |
| CCCCC/C=C\C/C=C\CCCCCCCC(=O)O | inactive | – |
| CCCCCCCCCCCCCC[N+](C)(C)C | inactive | – |
| C#C[C@]1(OC(C)=O)CC[C@H]2[C@@H]3CCC4=C/C(=N/O)CC[C@@H]4[C@H]3CC[C@@]21CC | inactive | – |
| CCCCCCCCCCCCCC[N+](C)(C)Cc1ccccc1 | inactive | – |
| CCOC(=O)Cn1cccc1-c1nc(-c2ccc(OC)cc2)c(-c2ccc(OC)cc2)s1 | inactive | – |
| Cc1c(C)c2c(c(C)c1O)CC[C@@](C)(CCC[C@H](C)CCC[C@H](C)CCCC(C)C)O2 | inactive | – |
| CCN(CC)c1ccc2c(-c3ccc(S(=O)(=O)O)cc3S(=O)(=O)[O-])c3ccc(=[N+](CC)CC)cc-3oc2c1 | inactive | – |
| O[C@@H]([C@H](O)[C@H](O)CBr)[C@H](O)CBr | inactive | – |

Test system: not listed separately
Assay: qHTS assay to identify small molecule antagonists of the sonic hedgehog signaling (Shh) pathway (AID 1259369); further: nearly all actives have a fitted effect of over 45% in size; further: potency means the concentration at half of the fitted maximal effect
Conditions: NIH/3T3 Gli1-Luc reporter, Shh antagonist, luminescence 24 h; series mostly up to 92.4 µM
Procedure, shortened: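 Screening used 3T3Gli1-Luc cells at 2,000 per well, compounds delivered in DMSO, and conditioned medium as agonist stimulus; plates incubated 24hr at 37 C and 5% CO2 before a 30min luciferase step.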

| SMILES | Potency |
| --- | --- |
| CCc1cccc(CC)c1NC(=O)CN(CC(=O)O)CC(=O)O | inactive |
| Cc1c(N)cccc1C(F)(F)F | inactive |
| O=C(O)c1cc(=O)c2ccccc2o1 | inactive |
| CCN(CC)C(=O)c1cc(S(=O)(=O)Cc2ccccc2)c(N2CCC(c3ccccc3)CC2)cc1N(CC)CCN(C)C | 6.78 µM (active) |
| Cc1c(F)c(N2CCNC(C)C2)cc2c1c(=O)c(C(=O)O)cn2C1CC1 (centres undefined) | inactive |
| O=C(O)c1cc(-c2ccc(F)cc2F)ccc1O | inactive |
| O=c1[nH]c(=O)n([C@H]2C[C@H](O)[C@@H](CO)O2)cc1F | inactive |
| Cc1cccc(C(=O)O)c1O | inactive |
| CCCCCCCCCCC[C@@H](C[C@@H]1OC(=O)[C@H]1CCCCCC)OC(=O)[C@H](CC(C)C)NC=O | inactive |
| Cc1cc(=O)oc2cc(O)cc(O)c12 | 21.8 µM (active) |
| CCCCCCCC/C=C\CCCCCCCCN | inactive |
| Cc1cc(C(C)(C)C)cc(C)c1CC1=NCCN1 | inactive |
| C#CC1(O)CC[C@H]2[C@@H]3CCC4=CCCC[C@@H]4[C@H]3CC[C@@]21C (some centres undefined) | 48.6 µM (active) and inactive |
| C=C(CC)C(=O)c1ccc(OCC(=O)O)c(Cl)c1Cl | 6.68 µM (active) |
| CC(C)=CCNc1ncnc2c1ncn2[C@@H]1O[C@H](CO)[C@@H](O)[C@H]1O | 2.98 µM (active) |
| CCOC(=O)NNc1ccc(N(CC)CC(C)O)nn1 (centres undefined) | inactive |
| O=C(O)[C@H](O)[C@@H](O)[C@H](O[C@@H]1O[C@H](CO)[C@H](O)[C@H](O)[C@H]1O)[C@H](O)CO | inactive |
| CCCCCCCCCCCCOCCOCCOCCOCCOCCOCCOCCOCCOCCO | 7.5 µM (active) |
| CC(CCc1ccccc1)NCC(O)c1ccc(O)c(C(N)=O)c1 (centres undefined) | 30.6 µM (active) |
| CCCCCCCCCCCCCC[N+](C)(C)C | 27.3 µM (active) and 531 nM (active) |
| C#C[C@]1(OC(C)=O)CC[C@H]2[C@@H]3CCC4=C/C(=N/O)CC[C@@H]4[C@H]3CC[C@@]21CC | inactive |
| CCCCCCCCCCCCCC[N+](C)(C)Cc1ccccc1 | 349 nM (active) and 422 nM (active) |
| CCOC(=O)Cn1cccc1-c1nc(-c2ccc(OC)cc2)c(-c2ccc(OC)cc2)s1 | inactive |
| Cc1c(C)c2c(c(C)c1O)CC[C@@](C)(CCC[C@H](C)CCC[C@H](C)CCCC(C)C)O2 | inactive |
| CCN(CC)c1ccc2c(-c3ccc(S(=O)(=O)O)cc3S(=O)(=O)[O-])c3ccc(=[N+](CC)CC)cc-3oc2c1 | inactive |
| O[C@@H]([C@H](O)[C@H](O)CBr)[C@H](O)CBr | inactive |

Biological target: Estrogen receptor beta (Homo sapiens) (UniProt Q92731)
Sequence (Q92731 whole entry, looked up): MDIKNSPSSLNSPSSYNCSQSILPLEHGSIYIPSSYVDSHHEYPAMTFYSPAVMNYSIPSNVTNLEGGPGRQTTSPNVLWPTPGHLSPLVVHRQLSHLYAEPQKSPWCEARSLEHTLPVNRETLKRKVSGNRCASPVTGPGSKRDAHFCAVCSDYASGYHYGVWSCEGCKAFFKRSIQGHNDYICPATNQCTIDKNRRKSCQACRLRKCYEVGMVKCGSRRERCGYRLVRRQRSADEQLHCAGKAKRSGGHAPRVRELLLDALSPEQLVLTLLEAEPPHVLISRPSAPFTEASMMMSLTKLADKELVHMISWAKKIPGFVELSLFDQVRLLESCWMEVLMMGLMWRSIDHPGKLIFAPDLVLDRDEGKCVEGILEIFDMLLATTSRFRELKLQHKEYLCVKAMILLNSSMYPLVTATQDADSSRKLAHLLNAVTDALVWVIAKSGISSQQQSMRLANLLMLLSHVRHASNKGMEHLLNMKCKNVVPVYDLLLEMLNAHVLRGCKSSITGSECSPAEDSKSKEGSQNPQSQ
Assay: qHTS assay to identify small molecule agonists of the estrogen receptor beta (ER-beta) signaling pathway (AID 1259377; active means well fitted activation curve with a large enough effect in the signal ratio in the repeat runs, not every such curve was filed as active; the % refers to the signal ratio)
Conditions: ER-beta-UAS-bla HEK293T, beta-lactamase FRET ratio, 16 h; series mostly up to 92.4 µM
Procedure, shortened: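 ER-beta-UAS-bla HEK293T cells in medium with 2% charcoal-stripped FBS were exposed to compounds for 16 h at 37C. Beta-lactamase reporter activity was read as fluorescence after 2 h with LiveBLAzer B/G FRET substrate at room temperature.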

| SMILES | Potency | activation |
| --- | --- | --- |
| COC(C)=O | inactive | – |
| CCc1cccc(CC)c1NC(=O)CN(CC(=O)O)CC(=O)O | inactive | – |
| CC(=O)Oc1cc2c(s1)CCN(C(C(=O)C1CC1)c1ccccc1F)C2 (centres undefined) | inactive | – |
| O=C(O)c1cc(=O)c2ccccc2o1 | inactive | – |
| CCN(CC)C(=O)c1cc(S(=O)(=O)Cc2ccccc2)c(N2CCC(c3ccccc3)CC2)cc1N(CC)CCN(C)C | inactive | – |
| CN1CCN2c3ccccc3Cc3ccccc3C2C1 (centres undefined) | inactive | – |
| CC[N+](CC)(CC)CCOc1ccc(/C=C/c2ccccc2)cc1 | inactive | – |
| O=c1[nH]c(=O)n([C@H]2C[C@H](O)[C@@H](CO)O2)cc1F | inactive | – |
| CCCCCCCC/C=C\CCCCCCCCN | inactive | – |
| CC(C)Cn1cnc2c(N)nc3ccccc3c21 | – | 4.64% [at 19 µM] (inactive) |
| CC(C)=CCC1=C(O)c2ccccc2C(=O)C1=O | inactive | – |
| CCOC(=O)NNc1ccc(N(CC)CC(C)O)nn1 (centres undefined) | inactive | – |
| O=C(O)[C@H](O)[C@@H](O)[C@H](O[C@@H]1O[C@H](CO)[C@H](O)[C@H](O)[C@H]1O)[C@H](O)CO | inactive | – |
| CC(CCc1ccccc1)NCC(O)c1ccc(O)c(C(N)=O)c1 (centres undefined) | inactive | – |
| C#C[C@]1(OC(C)=O)CC[C@H]2[C@@H]3CCC4=C/C(=N/O)CC[C@@H]4[C@H]3CC[C@@]21CC | inactive | – |
| CCN(CC)c1ccc2c(-c3ccc(S(=O)(=O)O)cc3S(=O)(=O)[O-])c3ccc(=[N+](CC)CC)cc-3oc2c1 | inactive | – |
